This is an account of results in the supplement of paper PMC8728848.

The full list was thinned out, with the strongest signals kept by preference.

Assay in all cases: glycan array binding signal (z-score within array); higher = stronger binding
Conditions in all cases: glycan notation: IUPAC condensed, linker removed

One assay has as its target Fuc(a1-2)Gal(b1-3)GalNAc. The method in brief:
(§1)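 The binding signal is a Z-score computed within each array and averaged over linkers. Arrays of the same protein sequence at different concentrations or buffers were also averaged together. Data originate from 3228 arrays in the Consortium for Functional Glycomics database, kept only where the protein sequence was available.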

Assay [1] deals with Fuc(a1-2)Gal(b1-3)GalNAc(b1-3)Gal(a1-4)Gal(b1-4)Glc. The method in brief: as §1
Assay [2] addresses Fuc(a1-2)Gal(b1-4)GlcNAc(b1-3)Gal(b1-4)GlcNAc. In short, it runs like this: as §1
Another assay has as its target Gal(a1-4)Gal(b1-4)Gal. In short, it runs like this:
as §1

Another assay has as its target Gal(a1-4)Gal(b1-4)GalNAc. The method in brief:
as §1

For assay [3], the target named is Gal(b1-3)GalNAc(b1-3)Gal(b1-4)Glc. The method in brief: as §1
The next assay concerns the target Gal(b1-4)Glc6S. The method in brief: as §1
The target of assay [4] is Gal(b1-4)GlcNAc(b1-3)GalNAc. In short, it runs like this: as §1
The target in another assay is Gal6S(b1-4)Glc. The method in brief: as §1
Assay [5] has as its target Man(a1-2)Man(a1-2)Man(a1-3)[Man(a1-2)Man(a1-6)[Man(a1-3)]Man(a1-6)]Man(b1-4)GlcNAc(b1-4)GlcNAc. In short, it runs like this: as §1
Another assay addresses Man(a1-3)[Man(a1-6)]Man. In short, it runs like this: as §1
Assay [6] deals with Neu5Ac(a2-3)Gal(b1-3)GalNAc6S. In short, it runs like this:
as §1

In assay [7] the target is Neu5Ac(a2-3)Gal(b1-4)GlcNAc(b1-3)Gal(b1-4)[Fuc(a1-3)]GlcNAc. The method in brief:
as §1

Another assay concerns the target Neu5Ac(a2-3)GalNAc. The method in brief: as §1
Assay [8] deals with Neu5Gc(a2-6)Gal(b1-4)GlcNAc. The method in brief: as §1
The target in another assay is Fuc(a1-4)GlcNAc. In short, it runs like this:
as §1

Assay [9] concerns the target Gal(a1-3)[Gal(a1-4)]Gal(b1-4)GlcNAc. The method in brief: as §1
For assay [10], the target named is Gal(b1-3)GalNAc(b1-3)Gal(a1-4)Gal(b1-4)Glc. The method in brief:
as §1

Assay [11] deals with Gal(b1-4)GalNAc(b1-3)[Fuc(a1-2)]Gal(b1-4)GlcNAc. In short, it runs like this:
as §1

Assay [12] deals with Gal(b1-4)GlcNAc(b1-6)GalNAc. In short, it runs like this:
as §1

A further assay has as its target Gal3S6S(b1-4)GlcNAc. The method in brief: as §1
A further assay concerns the target GalNAc(b1-3)GalNAc. The method in brief: as §1
In assay [13] the target is GlcNAc(b1-2)Gal(b1-3)GalNAc. The method in brief:
as §1

The target in assay [14] is GlcNAc(b1-3)Gal(b1-3)GalNAc. In short, it runs like this: as §1
In a further assay the target is GlcNAc(b1-3)GalNAc. In short, it runs like this: as §1
Assay [15] deals with GlcNAc(b1-6)Gal(b1-4)GlcNAc. The method in brief: as §1
The target of assay [16] is Man(a1-2)Man(a1-3)[Man(a1-6)]Man(a1-6)[Man(a1-2)Man(a1-3)]Man(b1-4)GlcNAc(b1-4)GlcNAc. In short, it runs like this:
as §1

For the next assay, the target named is Man(b1-4)GlcNAc. In short, it runs like this:
as §1

The target of assay [17] is Neu5Ac(a2-8)Neu5Ac(a2-8)Neu5Ac. In short, it runs like this:
as §1

Assay [18] addresses Fuc(a1-2)Gal(b1-3)GalNAc(b1-4)[Neu5Ac(a2-3)]Gal(b1-4)Glc. In short, it runs like this: as §1
In assay [19] the target is Fuc(a1-2)Gal6S(b1-4)GlcNAc. In short, it runs like this:
as §1

Assay [20] addresses Fuc(a1-3)[Gal(b1-4)]GlcNAc(b1-4)Gal(b1-4)[Fuc(a1-3)]GlcNAc(b1-4)Gal(b1-4)[Fuc(a1-3)]GlcNAc. In short, it runs like this: as §1
The target in assay [21] is Fuc(a1-3)[Gal(b1-4)]GlcNAc6S. In short, it runs like this:
as §1

For assay [22], the target named is Fuc(a1-3)[GalNAc(b1-4)]Gal(b1-4)GlcNAc. The method in brief: as §1
Assay [23] addresses Gal(a1-3)Gal(b1-4)[Fuc(a1-3)]GalNAc. In short, it runs like this: as §1
The next assay has as its target Gal3S(b1-4)GlcNAc6S. In short, it runs like this: as §1
The target in a further assay is Gal6S(b1-4)Glc6S. The method in brief:
as §1

A further assay has as its target Gal6S(b1-4)GlcNAc. In short, it runs like this: as §1
The next assay addresses Glc(b1-6)Glc. In short, it runs like this:
as §1

Assay [24] addresses GlcNAc(a1-6)Gal(b1-4)GlcNAc. In short, it runs like this:
as §1

For assay [25], the target named is GlcNAc(b1-3)Gal(b1-4)GlcNAc(b1-3)Gal(b1-4)GlcNAc. The method in brief: as §1
The target in assay [26] is GlcNAc(b1-3)[GlcNAc(b1-6)]GlcNAc. The method in brief: as §1
Assay [27] addresses GlcNAc(b1-4)Gal(b1-4)GlcNAc. In short, it runs like this:
as §1

In assay [28] the target is GlcNAc(b1-4)[GlcNAc(b1-6)]GalNAc. The method in brief: as §1
In the next assay the target is Kdn(a2-3)Gal(b1-4)GlcNAc. In short, it runs like this:
as §1

In assay [29] the target is Neu5Ac(a2-3)Gal(b1-3)GlcNAc. In short, it runs like this: as §1
In assay [30] the target is Neu5Ac(a2-3)Gal(b1-4)[Fuc(a1-3)]GlcNAc(b1-3)Gal(b1-4)GlcNAc. The method in brief: as §1
The target in assay [31] is Neu5Ac(a2-8)Neu5Ac(a2-8)Neu5Ac(a2-3)[GalNAc(b1-4)]Gal(b1-4)Glc. The method in brief:
as §1

Assay [32] concerns the target Neu5Gc(a2-3)Gal(b1-4)GlcNAc. In short, it runs like this: as §1

B1: RNase 1 (Bos taurus), P61823 (protein)
chain: MALKSLVLLSLLVLVLLLVRVQPSLGKETAAAKFERQHMDSSTSAASSSNYCNQMMKSRNLTKDRCKPVNTFVHESLADVQAVCSQKNVACKNGQTNCYQSYSTMSITDCRETGSSKYPNCAYKTTQANKHIIVACEGNPYVPVHFDASV
With B1, the “glycan array binding signal (z-score)” value with Fuc(a1-2)Gal(b1-3)GalNAc was -0.157; in assay [1] it was 1.93; in [2] it was -0.225; with Gal(a1-4)Gal(b1-4)Gal, 7.93; in the assay with Gal(a1-4)Gal(b1-4)GalNAc it was 8.87; in assay [3] it was 0.641. Further, the “glycan array binding signal (z-score)” value with Gal(b1-4)Glc6S is -0.14; in [4], -0.22; with Gal6S(b1-4)Glc, -0.073; in assay [5] it was -0.153; with Man(a1-3)[Man(a1-6)]Man, -0.147; in assay [6] it was -0.195. Further, the entries for the “glycan array binding signal (z-score)” value (in assay [7]; with Neu5Ac(a2-3)GalNAc; in [8]) were -0.22, -0.24 and -0.201, respectively.

B2: MPA (Maclura pomifera) (protein)
chain: GVTFDDGAYTGIREINFEYNSETAIGGLRVTYDLNGMPFVAEDHKSFITGFKPVKISLEFPSEYIVEVSGYVGKVEGYTVIRSLTFKTNKQTYGPYGVTNGTPFSLPIENGLIVGFKGSIGYWLDYFSIYLSLNGPNGKSQSIIVGPWGDRVTN
Take B2: the “glycan array binding signal (z-score)” value with Fuc(a1-2)Gal(b1-3)GalNAc is 2.25; with Fuc(a1-4)GlcNAc, -0.223; in assay [9] it was -0.16; in assay [10] it was -0.24; in assay [11] it was -0.249; in assay [4], 5.97. The “glycan array binding signal (z-score)” value in assay [12] was -0.161; with Gal3S6S(b1-4)GlcNAc, -0.233; with GalNAc(b1-3)GalNAc, 6.31; in [13], 5.63; in assay [14], 3.46; with GlcNAc(b1-3)GalNAc, 6.85. Moreover, the “glycan array binding signal (z-score)” value in assay [15] was -0.229; in assay [16] it was -0.244; with Man(b1-4)GlcNAc, -0.24; in [17], -0.244.

B3: KCR (Mus musculus), P70194 (protein)
chain: MKEAELNRDMARYCTDNQCVSLQPQGLGPKSAALMAPRTLRHVQVILALMVVTVIFSLLALFVVASQPWRPEWNKEPPSLLLRGSNNSGHDNHSQFVRETEMQVAIQRLRDYEENSSSCHKEVQILKYQMDNVSSLVQLLGSHLEDVNADILQTKDVLKESGALALETQALRSSLEVASADIHSLRGDLEKANAMTSQTRGLLKSSTENTSAELHVLGRGLEEAQSEIQALRGSLQSANDLSSQTQGFLQHSMDNISAQIQTVRDGMERAGEKMNSLKKELETLTAQTQKANGHLEQTDAQIQGLKAELKSTSSLNSRIEVVNGQMKDASRELQTLRRDLSDVSALKSNVQMLQSNLQRAKTEMQTLKADLQATKALTAKIQGEQNRLGALQEAVAAQKQEQKTQNQVLQLIAQNWKYFNGNFYYFSRDKKPWREAEKFCTSQGAHLASVTSQEEQAFLVQTTSSGDHWIGLTDQGTEGIWRWVDGTPFNNAQSKGFWGKNQPDNWRHRNGEREDCVHVRQQWNDMACGSSYPWVCKKSTGWSAARVG
B3: the “glycan array binding signal (z-score)” value was -0.72 in the assay with Fuc(a1-2)Gal(b1-3)GalNAc; -0.426 in [18]; -0.635 in [2]; 0.367 in [19]; 4.39 in assay [20]; 3.94 in [21]. Moreover, the “glycan array binding signal (z-score)” value is 3.06 in [22]; 0.117 in assay [23]; 0.95 in the assay with Gal3S(b1-4)GlcNAc6S; 2.48 in the assay with Gal6S(b1-4)Glc6S; 0.769 with Gal6S(b1-4)GlcNAc; -0.566 with Glc(b1-6)Glc. The “glycan array binding signal (z-score)” value was 2.47 in [24]; -0.465 in [25]; -0.721 in assay [26]; -0.82 in [27]; -0.917 in assay [28]; -0.623 with Kdn(a2-3)Gal(b1-4)GlcNAc. Also, the “glycan array binding signal (z-score)” value is -0.336 in assay [5]; -0.592 in assay [29]; 0.119 in assay [30]; 0.254 in assay [31]; -0.288 in assay [32].
